# Sampled rows, rich in hits. Any-hit rate of the full collection: about 3.2%.
# Tau fibril FP – blocks human tau fibril formation measured by polarization. Potency, µM (series often up to 57.7 µM), for inactives: at the top dose activity, negative = inhibition, usual class: inhibitors. P10636. actives 0.39% (n = 280,000). K18 P301L tau heparin fibrillization, Alexa594 FP, 6 h. AID 1468; also: potency is read from the fitted curve at half-maximal effect; % is scaled to controls: 0 for no effect and ±100 for the full control effect; nearly all actives have a fitted effect of over 55% in size
# Target sequence (P10636 561-689 P618L limits assumed): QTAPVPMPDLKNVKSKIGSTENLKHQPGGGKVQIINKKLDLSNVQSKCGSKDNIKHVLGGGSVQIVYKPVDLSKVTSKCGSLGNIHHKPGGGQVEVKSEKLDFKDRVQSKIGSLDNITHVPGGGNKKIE
#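 Human K18 P301L fragment (15 uM unlabeled plus 0.24 uM Alexa 594-labeled) in 100 mM sodium acetate pH 7 with compound, aggregation induced by 20 uM heparin for 6 hr at 37 C. ThT (30 uM) added for 1 hr, then Alexa 594 FP read.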
# JMJD2E inh – inhibitors of human JMJD2E histone demethylase; JMJD2E catalytic domain, FDH-coupled NADH fluorescence (FDH is formaldehyde dehydrogenase); Potency, µM (series often up to 57.1 µM), without a hit: top-dose activity change, negative = inhibition, hits mostly inhibitors; actives 1.6% (n = 230,000); active = well fitted inhibition curve with a large enough effect, not every such curve was filed as active; inconclusive = small, poorly fitted or top-dose-only effect, or another doubt; inactive = no such curve, though single readings can be large or run the other way;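 also: potency is read from the fitted curve at half-maximal effect; 0% = wells with enzyme and -100% = buffer wells without enzyme; nearly all actives have a fitted effect of over 50% in size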
# Target sequence (B2RXH2 1-337 limits assumed): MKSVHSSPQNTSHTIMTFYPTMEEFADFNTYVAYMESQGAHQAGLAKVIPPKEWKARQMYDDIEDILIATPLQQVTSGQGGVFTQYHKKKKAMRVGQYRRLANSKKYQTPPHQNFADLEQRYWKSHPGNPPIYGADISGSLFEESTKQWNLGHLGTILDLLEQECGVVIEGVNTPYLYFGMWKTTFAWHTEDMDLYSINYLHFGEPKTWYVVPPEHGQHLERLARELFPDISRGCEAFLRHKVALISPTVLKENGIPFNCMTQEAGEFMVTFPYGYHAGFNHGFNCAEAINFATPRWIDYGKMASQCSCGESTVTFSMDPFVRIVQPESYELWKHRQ
# LMNA splice mod – changes lamin A minigene splicing in HeLa cells | HeLa LMNA splicing GFP/RFP minigene ratio, 48 h | Potency, µM (titrated, usually from 46.1 µM), inactives show top-dose ratio change, negative = inhibition, usual class: inhibitors | actives 0.01% (n = 200,000) | AID 1487; active = well fitted inhibition curve with a large enough effect in the signal ratio, with a control signal flat, not every such curve was filed as active; inconclusive = small, poorly fitted or top-dose-only effect, or effect the other way, or a change in a side signal; the % refers to the signal ratio; also: potency is read from the fitted curve at half-maximal effect; % is scaled to controls: 0 for no effect and ±100 for the full control effect
#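 S3 HeLa stable clones carrying a lamin A-EGFP splicing minigene plus DsRed2 were seeded at 600 cells/well in Opti-MEM with 2% FBS, pin-dosed and incubated 48 h at 37°C. Acumen cytometry (488 nm) gave the GFP/RFP total-intensity ratio.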
# Tau ThT inhib – blocks human tau fibril formation measured by thioflavin T; actives 2.1% (n = 270,000); P10636; recombinant tau K18 P301L, heparin-induced fibrillization, ThT fluorescence; Potency, µM (series often up to 57.4 µM), inactives show top-dose activity, negative = inhibition, usual class: inhibitors; also: potency is read from the fitted curve at half-maximal effect; % is scaled to controls: 0 for no effect and ±100 for the full control effect; nearly all actives have a fitted effect of over 55% in size
#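 Heparin-induced (20 uM) aggregation of recombinant human K18 P301L tau, 15 uM unlabeled with 0.24 uM labeled, pH 7 acetate buffer, 6 hr at 37 C with compound. Fibrils quantified by 30 uM ThT fluorescence after 1 hr ambient incubation.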
# CBFb-RUNX1 inh – inhibitors of human CBF-beta and RUNX1 interaction. Potency, µM (top dose mostly 59.8 µM), for inactives: at the top dose activity, negative = inhibition, hits mostly inhibitors. AlphaScreen CBFb-His/RUNX1-biotin binding, biochemical. 230,000 tested, under 10 active; also: % of control where 0% means no effect
#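 Compounds were screened at multiple concentrations against a preformed CBF-beta(His)/RUNX1(biotin) complex (30 nM of each) for 15 min at room temperature, followed by 90 min with nickel and streptavidin beads and AlphaScreen reading.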
# Tau fluor cs – counter-screen for tau fibril formation inhibitors. tau K18 P301L Alexa594 fluorescence, heparin fibrillization. Potency, µM (top dose mostly 57.7 µM), for the others: top-dose activity change, negative = decrease. AID 1463. actives 0.93% (n = 280,000); also: potency is read from the fitted curve at half-maximal effect; % is scaled to controls: 0 for no effect and ±100 for the full control effect; nearly all actives have a fitted effect of over 55% in size
#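 Human tau K18 P301L (15 uM unlabeled, 0.24 uM Alexa 594-labeled) in 100 mM sodium acetate pH 7 with 20 uM heparin, 6 hr at 37 C. ThT 30 uM added, 1 hr ambient; Alexa 594 FP and total fluorescence read at 555/632 nm.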
# The depositor's hits bear a star; ? = inconclusive; . = not tested or not shown; [ ] = dose if it differs, or a comment. Unless noted, calls follow the shape of the dose curve; as a rule, active = well fitted curve in the direction sought with a large enough effect; inconclusive = small, poorly fitted or top-dose-only effect, or another doubt; inactive = no such curve, though single readings can be large; an effect the other way counts as inactive or inconclusive.
SMILES,Tau fibril FP,JMJD2E inh,LMNA splice mod,Tau ThT inhib,CBFb-RUNX1 inh,Tau fluor cs
Cc1ccc(N/C=C/C(=O)c2sc(-c3ccccc3)nc2C)cc1,0%,-3%,?,2µM*,-2%,-28%
COc1cccc(/C=N/Nc2cc(Cl)nc(C)n2)c1O,2%,?,.,?,-6%,-18%
CCCCCCC#CC1C=CC(OC(=O)OCC)C(COC(=O)OCC)O1 (centres undefined),?,.,.,?,-1%[13.1 µM],-8%[11.6 µM]
CCCCNS(=O)(=O)c1ccc2nc(SCC(=O)Nc3ccccc3Cl)[nH]c2c1,25µM*,-8%,-11%,2%,2%,?
COc1ccc(C(=O)/C=C/Nc2ccc([N+](=O)[O-])cc2)cc1,-2%,6%,20%,?,-13%,-11%
CCOc1ccc(-n2c(C)cc(/C=N/Nc3nc(C)cc(=O)[nH]3)c2C)cc1,-1%,?,.,?,-16%,?
N#Cc1ccc(C(=O)Nc2ccc(N3CCN(C(=O)c4ccco4)CC3)cc2)c(F)c1,-1%,0%,-2%,1µM*,-7%,-17%
CC1(OC(=O)CCc2ccccc2)C(=O)C=C2C=C(c3ccc(C#N)cc3)N(CCN3CCOCC3)C=C2C1=O (centres undefined),?,13µM*,-11%[9.22 µM],?,-5%[13.1 µM],1%[11.6 µM]
O=C(NC1CCCCC1)C(c1ccc(O)c(O)c1)N(C(=O)Cn1nnc2ccccc21)c1cccc(O)c1 (centres undefined),-4%,16µM*,-13%[46 µM],-7%,-4%,-6%
COC(=O)C1=C(C)N(CCc2ccc(OC)c(OC)c2)C(=O)/C1=C\N(C)C,?,-6%,-3%,14µM*,-1%,-26%
COC(CNC(=O)c1ccc2c3c(onc13)-c1ccccc1C2=O)OC,?,-22%,.,16µM*,-27%,16µM*[quencher]
S=C(Nc1ccc2cn[nH]c2c1)Nc1ccc(Cl)cc1Cl,-13%,?,-2%[46 µM],16µM*,-12%,?
Cc1ccc(N=N/C(=C\O)C(=O)c2ccc(Cl)cc2)cc1,0%,0%,?,28µM*,?,-20%
Cc1ccc2c(CNC3CCCC3)c(C(=O)O)n(Cc3ccc(F)cc3)c2c1,-3%,.,.,-11%,.,-14%
O=C(CNC(=O)c1ccncc1)N/N=C/c1ccc(O)cc1O,-3%,20µM*,0%[46 µM],2%,-3%,-4%
Oc1ccc(-c2csc(Nc3ncccn3)n2)c(O)c1,?,7%,?,?,-11%,?
COc1ccc(NC(=O)CSc2ncc3c(n2)-c2ccccc2N(C)S3(=O)=O)cc1Cl,?,.,.,4%,.,?
Cc1ccc(Nc2c(-c3ccccc3O)nc3cnccn23)cc1,10%,-24%,?,-17%,-17%,18µM*[quencher]
CCOc1ccc(-c2csc(/C(C#N)=C\c3ccc(O)c([N+](=O)[O-])c3)n2)cc1,?,3%,?,1.3µM*,15%,7.1µM*[quencher]
CCOC(=O)c1ccc(CN(Cc2ccc(C)cc2)S(=O)(=O)c2ccc(NC(C)=O)cc2)cc1,11µM*,.,-4%[46 µM],4%,.,?
O=C(O)CSc1cccc[n+]1[O-],-5%,-5%,11%,1%,2%,-3%
Cc1ccc(NS(=O)(=O)c2ccc(Br)s2)nc1,?,-14%,.,28µM*,20%,-15%
O=c1cc(-c2ccccc2)oc2cc(O[C@@H]3O[C@H](CO)[C@@H](O)[C@H](O)[C@H]3O)c(O)c(O)c12,0%,13µM*,.,?,4%[21.7 µM],-30%
COc1c(O)ccc(/C=C(\C#N)c2nc3ccccc3[nH]2)c1[N+](=O)[O-],9%,?,-15%,7.1µM*,3%,?
Oc1ccccc1/C=N/NC(=S)NC1CC2CC1C1C=CCC21 (centres undefined),-13%,16µM*,?,-11%,-23%,13µM*[quencher]
SMILES,Tau fibril FP,JMJD2E inh,LMNA splice mod,Tau ThT inhib,CBFb-RUNX1 inh,Tau fluor cs
CCOC(=O)C1(C)/C(=N/Nc2ccc(S(N)(=O)=O)cc2)C(=O)C(=O)N1c1ccccc1 (centres undefined),-1%,-28%,-1%[46 µM],11µM*,-10%,-23%
O=C(Oc1cccc2c(O)cccc12)c1ccccc1,11%,-6%,-4%,?,-8%,13µM*[quencher]
Cc1[nH][nH]c(=O)c1C(c1ccc(-c2cccc(Cl)c2)o1)c1c(C)[nH][nH]c1=O,?,?,.,.,9%,?
Nc1ccc(C(=O)C(=O)c2ccc(N)cc2)cc1,4%,5%,.,-7%,5%,-11%
COC(=O)c1scc(-c2ccc(C)cc2)c1S(=O)(=O)Nc1cccc(C(F)(F)F)c1,0%,.,2%[46 µM],4%,.,-14%
CCOc1ccccc1Nc1sc(C(=O)c2ccccc2)c(N)c1C(=O)Nc1ccccc1,0%,.,?,-7%,.,-13%
COc1ccc2nc(N(Cc3cccnc3)C(=O)c3ccc(Cl)cc3)sc2c1,-13%,.,5%[46 µM],-13%,.,-18%
Cc1ccc2[nH]c(=S)cc(C)c2c1,-2%,7.1µM*,7%,?,6%,0%
CCOCCCNC(=O)C(c1ccc(Cl)cc1)N(Cc1cccs1)C(=O)c1ccc(NC(C)=O)cc1 (centres undefined),2%,.,.,-4%,.,-16%
O=C(N/N=C\c1ccc([N+](=O)[O-])o1)C1COc2ccccc2O1 (centres undefined),2%,7%,.,?,5%,-8%
Cn1c(=O)c2c(nc(N/N=C/c3cccs3)n2Cc2ccccc2)n(C)c1=O,?,12%,?,-17%,4%,?
COc1cccc(N=Nc2c(N)[nH]n3c(=O)c4c(nc23)CCCC4)c1,3%,-4%,?,1.4µM*,-8%,?
CN(C)C=Nc1ccccc1C1C=NNC1=O (centres undefined),-7%,-30%,.,11µM*,-1%,-29%
O=C(CNc1ccc2c(c1)OCO2)N/N=C\c1ccccc1Cl,3%,?,5%,?,2%,?
CCOC(=O)C1=C(CC)Nc2ccccc2N=C1NC(=O)c1ccc(S(=O)(=O)N2CCCC2)cc1,3%,-2%,?,-4%,3%,-11%
CCOC(=O)c1sc2nc(C)cc(C)c2c1N,6%,?,-2%,?,16%,-7%
N=c1c[n+](N2CCOCC2)[n-]o1,?,-7%,7%,13µM*,21%,-20%
